Source: PubChem BioAssay
MOR-DOR inv ag – inverse agonists of MOR-DOR heterodimerization, primary screen, cell-based, luminescence. Mu-type opioid receptor (Homo sapiens) + Delta-type opioid receptor (Homo sapiens), …. cell-based MOR-DOR heterodimer luminescence, inverse agonism. inhibition, % at 9.3 µM. 340,000 compounds, 0.21% hits; in the data active = inhibition above about 22%, passing the limit was not always enough
Target sequence (P35372 whole entry, looked up): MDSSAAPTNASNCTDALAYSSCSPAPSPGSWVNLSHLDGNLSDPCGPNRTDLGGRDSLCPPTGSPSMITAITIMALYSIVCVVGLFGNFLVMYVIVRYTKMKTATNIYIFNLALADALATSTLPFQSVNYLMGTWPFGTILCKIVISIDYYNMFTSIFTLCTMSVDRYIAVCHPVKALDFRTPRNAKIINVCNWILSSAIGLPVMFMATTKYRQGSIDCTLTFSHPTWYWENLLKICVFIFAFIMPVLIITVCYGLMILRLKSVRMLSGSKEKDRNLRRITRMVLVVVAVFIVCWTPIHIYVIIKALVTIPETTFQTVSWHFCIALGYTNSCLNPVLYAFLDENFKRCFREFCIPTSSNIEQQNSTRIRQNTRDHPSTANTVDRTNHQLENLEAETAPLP
Target sequence (P41143 whole entry, looked up): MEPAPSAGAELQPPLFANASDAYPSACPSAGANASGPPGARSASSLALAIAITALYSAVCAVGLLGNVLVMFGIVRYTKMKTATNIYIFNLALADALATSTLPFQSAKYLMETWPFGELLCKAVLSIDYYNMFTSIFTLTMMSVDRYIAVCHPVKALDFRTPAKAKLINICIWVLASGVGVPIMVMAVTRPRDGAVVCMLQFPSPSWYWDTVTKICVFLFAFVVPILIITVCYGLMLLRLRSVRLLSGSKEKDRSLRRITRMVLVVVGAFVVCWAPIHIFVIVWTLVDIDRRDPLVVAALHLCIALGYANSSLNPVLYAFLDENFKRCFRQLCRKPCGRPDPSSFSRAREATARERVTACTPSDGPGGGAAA
MOR-DOR ag – agonists of OPRM1-OPRD1 heterodimerization, primary screen, cell-based, luminescence | Mu-type opioid receptor (Homo sapiens) + Delta-type opioid receptor (Homo sapiens), … | cells | activation, % at 9.3 µM | 340,000 compounds, 0.3% hits | AID 504326, 2011; in the data active = activation above about 18%
HTR5A ag – HTR5A agonists in luminescence cell assay, primary screen, counter-screen for OPRM1-OPRD1 heterodimer agonist project, full-deck HTS. 340,000 compounds, 0.61% hits. activation, % at 9.3 µM. cell-based; in the data active = activation mostly above about 9.5%, no sharp cut-off; inactive = mostly below about 7.6%
HTR5A inv ctr – HTR5A inverse agonists in luminescence cell assay, primary screen, counter-screen for OPRM1-OPRD1 heterodimer inverse agonist project, full-deck HTS; HTR5A cell line, inverse agonism; inhibition, % at 9.3 µM; 340,000 compounds, 0.083% hits; in the data active = inhibition mostly above about 23%, no sharp cut-off; inactive = mostly below about 18%
Large screens that a line does not name were inactive. Shown are actives, neighbours in structure and some others; about 1.1% of the full set was active somewhere.

O=C(NCc1ccccc1F)c1ccc(S(=O)(=O)N2CCCCCC2)cc1	none
Cc1ccc(CN2C(=O)C(C)Nc3ncnc(N4CCN(c5ccccn5)CC4)c32)cc1 (stereo unspecified)	MOR-DOR inv ag 55, HTR5A inv ctr 56
COc1ccc(-c2cc(C(=O)NCC(c3ccco3)N(C)C)c3ccccc3n2)cc1OC (stereo unspecified)	none
O=C1C(SCCO)=C(SCCO)C(=O)c2ccccc21	HTR5A inv ctr 41
CS(=O)(=O)c1ccc(N2CCN(S(=O)(=O)c3cccs3)CC2)c([N+](=O)[O-])c1	none
O=C(COc1ccccc1)NS(=O)(=O)c1ccc(Cl)cc1	HTR5A ag 12
O=Cc1s/c(=N\S(=O)(=O)c2ccccc2)n(CCCCl)c1Cl	MOR-DOR inv ag 33.8
COC(=O)Cn1ncc(N(C)Cc2ccccc2)c(Cl)c1=O	none
CCOC(=O)c1ccc(N=c2sc(C(=O)OC)cc(=O)n2Cc2ccco2)cc1	HTR5A ag 14
Cc1ccc2[nH]cc(CCNS(=O)(=O)c3ccc(F)cc3)c2c1	none
COc1ccccc1CCc1nnc(CCC(=O)NC(C)Cc2ccsc2)o1 (stereo unspecified)	HTR5A ag 9.9
CC(=O)Nc1ccc(C(=O)OCC(=O)NCc2cccs2)cc1	none
CN(C)S(=O)(=O)c1ccc(C(=O)OCC(=O)N2CC3(C)CC2CC(C)(C)C3)cc1 (stereo unspecified)	HTR5A ag 13
CC1=[N+](C)c2ccc3ccccc3c2C1(C)C	HTR5A ag 13.1
Cc1noc(C)c1COc1ccc(C(=O)OCC(=O)N2CC3(C)CC2CC(C)(C)C3)cc1 (stereo unspecified)	none
NC(=O)NC(CC(=O)NNC(=O)c1cccs1)c1ccc(Cl)cc1 (stereo unspecified)	none
O=C(Nc1cccc(S(=O)(=O)N2CCCCC2)c1)c1ccc(S(=O)(=O)C(F)F)cc1	HTR5A ag 11.6
COc1cc(NC(=O)c2ccccc2)c(OC)cc1NC(=O)Cc1ccc(C)cc1	HTR5A ag 9.6
COC(=O)c1sc(N)c(C(=O)OC)c1COC(=O)c1c(C)noc1C	MOR-DOR inv ag 46.1, HTR5A inv ctr 45.8
O=C1C(Nc2ccccc2)=CC(c2ccc(O)cc2)N1c1ccccc1 (stereo unspecified)	HTR5A ag 12.5
COc1ccc(C(=O)Nc2ccnn2C2CCN(C(=O)c3cccnc3)CC2)cc1	none
O=C(CN1CCN(c2ccc(O)cc2)CC1)Nc1ccccc1C(=O)NCCc1ccccc1	none
Cc1cccc(C(=O)OCC(=O)NC(=O)NCc2ccccc2)c1	none
Cc1ccc(S(=O)(=O)c2c(C)nn(C(C)(C)C)c2OC(=O)c2ccco2)cc1	HTR5A ag 11.7
C=CCN=c1sc(C(=O)OC)cc(=O)n1CC=C	none
CC(C)(C)Cc1nnc(NC(=O)CCc2ccccc2)s1	none
O=C1C(Cl)=C(N2CCC(C(=O)O)CC2)C(=O)c2ccccc21	none
CCOC(=O)c1c(NC(=O)CN2CCCCC2)sc(CN(C)C)c1-c1ccccc1	HTR5A ag 8.1
CCOC(=O)c1c(SCCN2CCCC2)n(-c2ccccc2)c(=S)n(-c2ccccc2)c1=O	MOR-DOR inv ag 57.5
COc1ccccc1C(=O)OCC(=O)NC(C)CCc1ccccc1 (stereo unspecified)	HTR5A ag 12.9
COC(=O)c1cc(NC(=O)c2ccc(Cn3cc(Cl)cn3)o2)cc(C(=O)OC)c1	none
CCN=c1sc(C(=O)OC)cc(=O)n1CC	HTR5A ag 10.5
Cc1cc(=O)n2c3c(c4c(cc13)c(CN(C)C)cc(=O)n4C)OC2	none
CC(C)NC(=S)N/N=C1\CCCc2ccccc21	HTR5A ag 10.5
O=C1CC(C(=O)O)S/C(=N\NC(=O)c2ccccc2)N1 (stereo unspecified)	HTR5A ag 12
Cn1c(=O)c2c(ncn2Cc2ccc(Cl)cc2)n(C)c1=O	HTR5A ag 8.0
C[C@@]12CCC=C[C@H]1[C@H](c1ccc(C(F)(F)F)cc1)N(Cc1ccccc1)C2=O	HTR5A ag 13
O=C(O)CCc1ccc(-c2ccccc2)n1Cc1ccco1	HTR5A ag 9.7
Cn1c(=O)c([N+](=O)[O-])c(Cl)c2ccccc21	MOR-DOR inv ag 37
CC(C)c1ccc([N+](=O)[O-])cc1S(=O)(=O)N1CCN(C)CC1	none
CCOC(=O)C1CCN(Cc2cc(=O)oc3c(C)c(C)ccc23)CC1	none
Cc1ccc(OCc2cc(C(=O)N3CCN(C)C[C@@H]3c3ccccc3)no2)cc1C	none
COc1ccc(C2C(C#N)=C(N)OC3=C2C(=O)CC(C)(C)C3)cc1Cn1nc(C)c([N+](=O)[O-])c1C (stereo unspecified)	none
Cn1c(CN2CCCCC2)nc2cc(NC(=O)c3ccc(F)cc3)ccc21	HTR5A ag 9.2
COc1cc2c(cc1OC)C(c1cccc(OC)c1OC)CC(=O)N2 (stereo unspecified)	none
CC(=O)N1N=C(c2cccs2)CC1c1cccc([N+](=O)[O-])c1 (stereo unspecified)	MOR-DOR inv ag 38, HTR5A inv ctr 33
COc1cccc(/C=C2\CCCCC2=O)c1	none
COc1ccccc1CC(=O)N(CCC1=CCCCC1)c1c(N)n(Cc2ccccc2)c(=O)[nH]c1=O	none
O=C(c1cccc(Cl)c1)N(Cc1cccs1)C1CCS(=O)(=O)C1 (stereo unspecified)	none
CC(C)(C)c1cc(NC(=O)Nc2ccccc2)no1	HTR5A ag 11.3
O=C(c1ccc2c3c(cccc13)CC2)C1CCCN(C(=O)c2ccc(=O)[nH]c2)C1 (stereo unspecified)	HTR5A ag 13
COc1cc(C2C=C(Nc3ccccc3)C(=O)N2c2ccccc2)ccc1O (stereo unspecified)	none
CC(C)(O)C#Cc1ccc(C(=O)Nc2ccc3c(c2)OCO3)s1	none
Cc1ccc2c(c1)COc1c3ccc(C(=O)N[C@@H](C)CO)cc3nn1-2	HTR5A ag 13.9
CN(Cc1nc2ccccc2c(=O)[nH]1)C(=O)c1cc(C2CC2)nn1-c1ccccc1	none
CCOc1ccc(NC(=O)C2CCC(CNc3c(N4CCCCC4)c(=O)c3=O)CC2)cc1 (stereo unspecified)	none
Cc1ccc(-c2nnn(CC(=O)N(CC(=O)NC3CCCCC3)c3ccccc3F)n2)o1	none
COC(=O)c1ccc(COC(=O)c2ccc(CS(=O)(=O)c3ccc(C)cc3)cc2)cc1	none
Nc1nonc1C(=O)N/N=C/c1ccncc1	HTR5A ag 10.9
CCCCN(C)CCN1C(=O)C2C(C(=O)Nc3ccc(C)cc3)C3C=CC2(O3)C1C(=O)NC1CCCCC1 (stereo unspecified)	none
Cc1ccc(S(=O)(=O)CCC(=O)Nc2sccc2C#N)cc1	none
